GLS inh: qHTS for Inhibitors of Glutaminase (GLS); Glutaminase kidney isoform, mitochondrial (Homo sapiens), O94925; actives 0.21% (n = 410,000); GLS enzymatic activity, qHTS titration; Potency, µM (series often up to 45.5 µM), for inactives: top-dose activity change, negative = inhibition, hits mostly inhibitors; further: on the % scale 0 is the no-effect control and ±100 the full control effect
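Compounds were pin-transferred onto hKGA, after which L-glutamine (1 mM solution) and a detection mix of glutamate oxidase, HRP and Amplex Red were added. Initial and 30 min RT fluorescence reads were collected.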
APE1 inh-1: qHTS Assay for Inhibitors of the Human Apurinic/apyrimidinic Endonuclease 1 (APE1) | AID 2517, 2012 | recombinant APE1, TAMRA/BHQ-2 abasic DNA cleavage fluorescence | actives 0.35% (n = 350,000) | Potency, µM (titrated, usually from 65.8 µM), for the others: at the top dose activity change, negative = inhibition, most hits filed as inhibitors | DNA repair nuclease/redox regulator APEX1 (Homo sapiens), P27695;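 further: plate controls were vehicle for no effect and reference inhibitor for full effect; nearly all actives have a fitted effect of over 55% in size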
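Step 1: APE1 (0.75 nM) with compound, 15 min RT. Step 2: add 50 nM fluorophore/quencher THF duplex. Step 3: three fluorescence reads 60 s apart (525/598 nm); read 3 minus read 1 = reaction progress.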
FEN1 inh-1: qHTS Assay for the Inhibitors of Human Flap endonuclease 1 (FEN1). P39748. Recombinant FEN1 flap cleavage, fluorescence, 15 min. Potency, µM (top dose mostly 114 µM), for the others: top-dose activity change, negative = inhibition, usual class: inhibitors. actives 0.35% (n = 390,000); further: on the % scale 0 is the no-effect control and ±100 the full control effect; nearly all actives have a fitted effect of over 65% in size
Target sequence (P39748 whole entry, looked up): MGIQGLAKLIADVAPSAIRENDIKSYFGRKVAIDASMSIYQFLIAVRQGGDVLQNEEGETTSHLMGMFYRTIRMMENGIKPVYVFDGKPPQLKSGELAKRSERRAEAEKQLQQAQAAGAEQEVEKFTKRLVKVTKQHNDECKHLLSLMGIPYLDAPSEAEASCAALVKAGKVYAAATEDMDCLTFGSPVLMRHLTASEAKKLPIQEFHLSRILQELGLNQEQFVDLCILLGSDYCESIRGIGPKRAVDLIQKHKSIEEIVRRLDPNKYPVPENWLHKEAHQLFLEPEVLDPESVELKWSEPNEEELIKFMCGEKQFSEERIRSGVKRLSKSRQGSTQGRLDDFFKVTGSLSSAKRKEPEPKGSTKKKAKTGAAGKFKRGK
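With each library titrated from low to high concentration, compounds met 10 nM FEN1 for 15 min at room temperature before 50 nM substrate was added; readings at 0 and 15 min fed four-parameter Hill curve fits.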
RECQ1 inh-1: qHTS Assay for Inhibitors of RecQ-Like Dna Helicase 1 (RECQ1). ATP-dependent DNA helicase Q1 (Homo sapiens), P46063. RECQ1 DNA unwinding, red fluorescence kinetic read. Potency, µM (titrated, usually from 57.3 µM), without a hit: at the top dose activity, negative = inhibition, actives largely listed as inhibitors. actives 0.54% (n = 240,000). AID 2549, 2010;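 further: plate controls were vehicle for no effect and no enzyme for full effect; nearly all actives have a fitted effect of over 30% in size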
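RECQ1T1 50 nM; forked duplex (20 bp + 30-nt ss tails) 200 nM, ATP 2 mM final; pH 8.0, 2 mM MgCl2, 2.5 ug/ml poly(dI-dC); 15 min compound preincubation; discontinuous kinetic read over 2 h at RT.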
PGK inhibitor: qHTS Assay to Find Inhibitors of Phosphoglycerate Kinase; actives 0.043% (n = 380,000); Phosphoglycerate kinase, glycosomal (Trypanosoma brucei brucei), P07378; PGK/GAPDH coupled, Kinase-Glo luminescence, 60 min; Potency, µM (doses to about 57.5 µM), without a hit: at the top dose activity change, negative = inhibition, hits mostly inhibitors; further: on the % scale 0 is the no-effect control and ±100 the full control effect; nearly all actives have a fitted effect of over 60% in size
Target sequence (P07378 whole entry, looked up): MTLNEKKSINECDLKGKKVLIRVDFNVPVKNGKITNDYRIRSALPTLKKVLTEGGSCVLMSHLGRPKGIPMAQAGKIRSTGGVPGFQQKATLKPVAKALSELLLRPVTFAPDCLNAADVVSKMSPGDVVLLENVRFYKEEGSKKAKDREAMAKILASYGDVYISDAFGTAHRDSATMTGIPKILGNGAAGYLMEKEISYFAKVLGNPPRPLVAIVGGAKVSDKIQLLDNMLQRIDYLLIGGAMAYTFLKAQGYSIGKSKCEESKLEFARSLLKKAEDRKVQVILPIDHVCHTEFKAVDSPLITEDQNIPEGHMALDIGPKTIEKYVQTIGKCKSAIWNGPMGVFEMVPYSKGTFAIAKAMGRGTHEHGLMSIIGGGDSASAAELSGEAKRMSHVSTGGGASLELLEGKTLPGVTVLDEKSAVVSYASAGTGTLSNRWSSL
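Luminescent ATP detection (Kinase-Glo Plus) follows a 60-minute room-temperature incubation, with wells lacking PGK as controls. Buffer: 100 mM TEA (pH 7.6), 5 mM MgCl2, 0.01% Tween-20. Coupling enzyme GAPDH (100 nM final) supplies unstable 1,3-BPG in-well.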
BLM inh: qHTS Assay for Inhibitors of Bloom's syndrome helicase (BLM); RecQ-like DNA helicase BLM (Homo sapiens), P54132; recombinant BLM DNA unwinding, fluorescence dequenching; Potency, µM (titrated, usually from 56.1 µM), for the others: at the top dose activity change, negative = inhibition, hits mostly inhibitors; actives 0.2% (n = 350,000); AID 2528, 2010;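 further: plate controls were vehicle for no effect and no enzyme for full effect; nearly all actives have a fitted effect of over 35% in size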
APE1 dye cs: Counterscreen for APE1 Inhibitors: Fluorescent Dye Displacement Assay. shares compounds with APE1 inh-1. DNA fluorescent dye displacement counterscreen, fluorescence. Potency, µM (titrated, usually from 28.5 µM), inactives show at the highest dose activity change, negative = inhibition, most hits filed as inhibitors. actives 7% (n = 480). AID 2564, 2010;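 further: loss of thiazole orange fluorescence as the dye is displaced from duplex DNA; 0% = ThO with dsDNA and no compound and -100% = ThO without dsDNA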
EndoIV counter: Counterscreen for APE1 Inhibitors: qHTS Assay for Inhibitors of Endonuclease IV; AID 2565, 2010; Potency, µM (titrated, usually from 27.1 µM), without a hit: at the top dose activity change, negative = inhibition, most hits filed as inhibitors; shares compounds with APE1 inh-1; E. coli Endo IV, fluorogenic AP-site DNA cleavage; actives 4% (n = 560);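 further: plate controls were uninhibited enzyme wells for no effect and no enzyme buffer wells for full effect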
APE1 inh-2: Confirmation qHTS Assay for Inhibitors of the Human Apurinic/apyrimidinic Endonuclease 1 (APE1). shares compounds with APE1 inh-1. purified APE1, fluorogenic abasic-site DNA cleavage. Potency, µM (highest dose often 57.1 µM), inactives show at the highest dose activity change, negative = inhibition, actives largely listed as inhibitors. actives 44% (n = 750). AID 2572, 2010; further: on the % scale 0 is the no-effect control and ±100 the full control effect; nearly all actives have a fitted effect of over 30% in size
APE1 FP: qHTS FP-Based Assay for Inhibitors of the Human Apurinic/apyrimidinic Endonuclease 1 (APE1); shares compounds with APE1 inh-1; APE1 binding to TAMRA-labelled double-stranded DNA, fluorescence polarization displacement; Potency, µM (titrated, usually from 28.5 µM), without a hit: top-dose activity, negative = inhibition, actives largely listed as inhibitors; actives 7% (n = 480); further: on the % scale 0 is the no-effect control and ±100 the full control effect
RECQ1 inh-2: Confirmation qHTS Assay for Inhibitors of RecQ-Like Dna Helicase 1 (RECQ1) - Round 2 Cherry Picks; actives 15% (n = 1,100); shares compounds with RECQ1 inh-1; Potency, µM (doses to about 119 µM), for the others: top-dose activity, negative = inhibition, most hits filed as inhibitors; AID 504841, 2011; recombinant RECQ1 DNA unwinding, red fluorescence; further: on the % scale 0 is the no-effect control and ±100 the full control effect; nearly all actives have a fitted effect of over 50% in size
FEN1 inh-2: qHTS Assay for the Inhibitors of FEN1: Confirmatory Assay for Cherry-picked Compounds; actives 79% (n = 880); shares compounds with FEN1 inh-1; FEN1 flap cleavage, TAMRA/BHQ2 fluorogenic DNA substrate; Potency, µM, hits mostly inhibitors; AID 720498, 2013; further: nearly all actives have a fitted effect of over 60% in size
Starred values were filed as active, the others as inactive; i = inactive; ? = inconclusive; nt = no result given; [ ] = dose if it differs, or a comment. This is a sample that favours compounds with a hit; in the whole collection about 0.86% have one here. The call rests on the fitted dose curve; in most records, active means well fitted curve in the direction sought with a large enough effect; inconclusive means small, poorly fitted or top-dose-only effect, or another doubt; inactive means no such curve, though single readings can be large; an effect the other way counts as inactive or inconclusive. Potency means the concentration at half of the fitted maximal effect.

SMILES	GLS inh	APE1 inh-1	FEN1 inh-1	RECQ1 inh-1	PGK inhibitor	BLM inh	APE1 dye cs	EndoIV counter	APE1 inh-2	APE1 FP	others
NC1CCCC[C@@H]1N (some centres undefined)	nt	10.3%	nt	-9.3%	nt	-1.2%	nt	nt	nt	nt
O=C(O)c1ccc2[nH]cc(CCCCN3CC=C(c4ccccc4)CC3)c2c1	-14.9%	?	nt	-9.9%	nt	-12.9%	-0.7%[57.1 µM]	19.0%[57.1 µM]	?	15.4%[57.1 µM]
O=c1cc(-c2ccc(O)c(O)c2)oc2c(C3O[C@H](CO)[C@@H](O)[C@H](O)[C@H]3O)c(O)cc(O)c12 (some centres undefined)	-7.6%	0.891µM*	-18.4%	-14.8%	5.1%	-3.5%	?	73.5%	?	-3.9%
CN1/C(=C\C=Nc2ccccc2)C(C)(C)c2ccccc21	23.6%	?	-13.7%	?	-6.0%	-2.0%	nt	nt	nt	nt
Cn1cccc1/C=C1\C(=O)NC(=O)N(Cc2ccco2)C1=O	?	14.1µM*	?	?	?	-20.5%	-4.4%	23.2%	4.47µM*	-7.6%
NC(=O)c1ccc(N=Cc2c(O)n(Cc3ccco3)c(=O)[nH]c2=O)cc1	?	31.6µM*	39.8µM*	?	?	?	?	-10.1%	39.8µM*	-7.6%	RECQ1 inh-2=?
CN1CCN2c3ccc(N)cc3CC3(C(=O)NC(=O)NC3=O)C2C1 (centres undefined)	0.7%	?	4.5%	8.2%	-0.6%	-21.3%	nt	nt	?	nt
Cc1ccc(N2C(=O)NC(=O)/C(=C\c3cc(C)n(-c4ccc(C(=O)O)cc4)c3C)C2=O)cc1	-12.4%	2.2%	-29.9%	nt	-7.9%	-3.7%	nt	nt	nt	nt
CN1C(=O)/C(=C/C=C/c2ccco2)C(=O)NC1=S	nt	25.1µM*	20µM*	?	28.2µM*	56.7%	-1.8%	33.6%	14.1µM*	17.3%
CN1C(=O)N(C)C(=O)C2(Cc3cc(N)ccc3N3CCN(c4ccccc4F)CC32)C1=O (centres undefined)	nt	-6.6%	nt	-9.7%	nt	-3.6%	nt	nt	nt	nt
O=C1NC(=O)N(Cc2ccc(F)cc2)C(=O)/C1=C/c1cccs1	-18.1%	7.7%	-16.3%	-22.8%	3.0%	-7.1%	nt	nt	nt	nt
CC(c1ccccc1)n1cncc1C(=O)O (centres undefined)	3.2%	?	-1.9%	-24.0%	-1.5%	-5.6%	nt	nt	-37.6%	nt
[Cl-].[Cl-].[Hg+2]	-109.1%	nt	nt	-9.1%	nt	-7.2%	nt	nt	nt	nt
O=c1[nH]c(=O)n(Cc2ccco2)c(O)c1C=NCc1cccs1	-8.8%	2.1%	-12.9%	-8.5%	-9.3%	-4.9%	nt	nt	nt	nt
O=C1NC(=O)N(Cc2ccc(F)cc2)C(=O)/C1=C\c1ccoc1	?	28.2µM*	?	25.1µM*	-23.5%	-19.7%	22.7%	3.0%	15.8µM*	5.6%
O=C1NC(=O)N(Cc2ccco2)C(=O)/C1=C/C=C/c1ccco1	44.2%	2.82µM*	25.1µM*	10µM*	?	-2.5%	9.9%	-5.9%	5.01µM*	?	FEN1 inh-2=42.6*
Cc1cc(/C=C2\C(=O)NC(=O)N(Cc3ccco3)C2=O)c(C)n1-c1ccc(C(=O)O)cc1	85.4%	14.1µM*	-22.2%	-25.1%	?	-1.7%	-11.2%	7.7%	?	5.3%
C=CC=O	nt	2.6%	nt	3.0%	nt	nt	nt	nt	nt	nt
[CH3][Hg][Cl]	nt	14.1%	nt	11.0%	nt	nt	nt	nt	nt	nt
Cc1cc(/C=C2\C(=O)NC(=O)N(Cc3ccccc3Cl)C2=O)c(C)n1-c1ccc(C(=O)O)cc1	133.4%	11.2µM*	-25.4%	?	?	-19.6%	-12.0%	-3.0%	12.6µM*	?
COC(=O)c1cncn1C(C)c1ccccc1 (centres undefined)	6.7%	3.9%	1.0%	-4.4%	-6.4%	2.3%	nt	nt	nt	nt
O=c1[nH]c(=S)n(Cc2ccco2)c(O)c1C=NCc1cccs1	14.8%	?	-12.4%	?	-3.2%	6.1%	-9.3%	10.7%	-10.7%[24.4 µM]	-3.5%	RECQ1 inh-2=-26.4%
Clc1nc(Cl)nc(Cl)n1	nt	17.2%	nt	0.5%	nt	nt	nt	nt	nt	nt
O=[N+]([O-])/N=C1\NCCN1Cc1ccc(Cl)nc1	nt	-2.1%	nt	nt	nt	nt	nt	nt	nt	nt

Source: PubChem BioAssay
